Common to all, as to test: NCI-60 one-dose screen, 48 h (100 = growth as untreated, 0 = no growth, -100 = all killed)
What all share (settings): 10 µM unless noted

In experiment [1] the test system is SK-MEL-2 melanoma.
Experiment [2] concerns EKVX NSCLC.
The subject of experiment [3] is SN12C renal.
The subject of experiment [4] is UO-31 renal.
Experiment [5] deals with TK-10 renal.
The subject of experiment [6] is ACHN renal.
In experiment [7] the test system is CAKI-1 renal.
Experiment [8] has as its system A498 renal.
The test system of experiment [9] is CCRF-CEM leukemia.
The test system of experiment [10] is MOLT-4 leukemia.
For experiment [11], the system named is SR leukemia.
Experiment [12] relates to RPMI-8226 leukemia.
The subject of experiment [13] is OVCAR-8 ovarian.
Experiment [14] relates to OVCAR-5 ovarian.
Experiment [15] has as its system OVCAR-4 ovarian.
Experiment [16] has as its system SK-OV-3 ovarian.
Experiment [17] relates to OVCAR-3 ovarian.
Experiment [18] relates to HS 578T breast.
The test system of experiment [19] is NCI/ADR-RES ovarian.

About 83,000 compounds went through this panel and 20% of them were active in at least one assay; those are over-represented in the sample as a whole.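 Interpretation: 100, growth as untreated; towards 0, rising growth inhibition; 0, no net growth; 0 to -100, cell death. Compounds scoring below 10 were considered active.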 Unmarked numbers belong to inactive results. Activity calls are given as the source filed them.

On to `COc1ccc(NC(=O)CSc2nnc(-c3ccc(-c4nc5ccc(Cl)cc5[nH]4)cc3)o2)cc1`, for which the growth in experiment [1] was 39.4%; in [2], 23.3%; in [3], 6.13% (active); in [4], 71.4%; in experiment [5], 112%; in experiment [6] it was 2.97% (active). For the same molecule, the growth is 8.1% (active) in experiment [7]; 60.2% in experiment [8]; 54.2% in [9]; 37.5% in experiment [10]; 18.5% in experiment [11]; 46.3% in experiment [12]. Also, the growth in [13] was 2.41% (active); in experiment [14], 59.8%; in [15] it was 33.8%; in experiment [16], 55%; in experiment [17] it was 41%; in experiment [18] it was 24.7%. The growth in experiment [19] was 48%.

In the case of `CCC(=O)c1cc(C(=O)OC)c2ccc3c4ccccc4ccc3n12`, the growth in [1] was 105%; in [2] it was 83.6%; in [3] it was 57.9%; in [4] it was 52.9%; in experiment [5], 63.9%; in experiment [6] it was 0.659% (active). In addition, the growth in [7] is 42.7%; in experiment [8], 136%; in [9], 97.8%; in [10], 94.8%; in [11], 68.3%; in experiment [12], 84.9%. Besides, the growth is 71.5% in experiment [13]; 73.8% in experiment [14]; 1.22% (active) in experiment [15]; 122% in [16]; 67.5% in experiment [17]; 63.3% in [18]. Moreover, the growth in experiment [19] is 76.6%.

With `CCCCCCCCCCCCCCCCCC(=O)Nc1ccc(OC)cc1`, the growth in [1] was 102%; in experiment [2] it was 94.7%; in experiment [3], 99.7%; in experiment [4] it was 88.8%; in experiment [5], 99.8%; in experiment [6], 105%. Further, the growth in experiment [7] was 98%; in experiment [8], 105%; in experiment [9], 86.4%; in [10], 102%; in experiment [11], 97.7%; in experiment [12], 99.6%. Also, the growth was 112% in [13]; 114% in [14]; 113% in [15]; 115% in experiment [16]; 119% in experiment [17]; 101% in experiment [18]. Also, in experiment [19], the growth is 101%.

As to `Cc1ccc(C2CC(c3ccc(NC(=S)Nc4ccccc4)cc3)=NN2c2ccc(S(N)(=O)=O)cc2)cc1` (stereo unspecified), the growth was 13.4% in [1]; 9.1% (active) in [2]; 28.3% in experiment [3]; 3.53% (active) in [4]; 21.6% in experiment [5]; -33.2% (active) in [6]. Moreover, the growth is -10.6% (active) in experiment [7]; 76.4% in experiment [8]; 14.5% in experiment [9]; 25.8% in [10]; 17.8% in [11]; 7.06% (active) in experiment [12]. Moreover, the growth was 26% in experiment [13]; 16.2% in experiment [14]; 27.1% in experiment [15]; 41.5% in experiment [16]; 2.37% (active) in [17]; 31.7% in experiment [18]. In [19], the growth was 7.5% (active).

`COc1cc(/C=C/C(=O)c2ccc(S(=O)(=O)NCCNc3nc(N(C)C)nc(N4CCOCC4)n3)cc2)cc(OC)c1OC`: the growth was 81.4% in experiment [1]; 36.3% in experiment [2]; -22% (active) in experiment [3]; 12.8% in experiment [4]; 13.5% in experiment [5]; -100% (active) in [6]. For the same molecule, the growth was 39.4% in experiment [7]; 51.9% in [8]; -27.9% (active) in experiment [9]; -40.2% (active) in experiment [10]; -28.2% (active) in experiment [11]; -14.5% (active) in [12]. Also, the growth in [13] is -49.5% (active); in experiment [14], -33.1% (active); in experiment [15] it was 8.16% (active); in experiment [16], 60.3%; in experiment [17] it was -42.2% (active); in experiment [18], 19.9%. Also, the growth in [19] is -39.1% (active).

As to `COC(=O)c1ccc(-c2c(-c3ccccc3)c(F)c3oc(C(=O)OC)c(N)c3c2-c2ccccc2)cc1`, the growth in experiment [1] is 99.6%; in experiment [2] it was 90.4%; in experiment [3], 98.1%; in experiment [4], 88.6%; in [5], 114%; in experiment [6] it was 102%. The growth in [7] is 81.1%; in experiment [8] it was 99%; in experiment [9], 95%; in experiment [10] it was 66.5%; in [11], 76.9%; in experiment [12], 101%. For the same molecule, the growth in [13] is 105%; in experiment [14] it was 96.6%; in experiment [15], 97.6%; in [16], 98.7%; in experiment [17], 103%; in experiment [19], 94.3%.

Turning to `COc1cccc2nc(Nc3cccc(NC(=O)c4ccc(CN5CCN(C)CC5)c(C(F)(F)F)c4)c3)ccc12`, the growth in [1] is -87.8% (active); in experiment [2], -96.2% (active); in experiment [3], -90.5% (active); in experiment [4] it was -88.6% (active); in experiment [5], -93.1% (active); in experiment [6] it was -100% (active). Further, the growth was -100% (active) in experiment [7]; -94.9% (active) in experiment [8]; -44.4% (active) in experiment [9]; -38.5% (active) in experiment [10]; -36.1% (active) in [11]; -40.2% (active) in [12]. Besides, the growth in experiment [13] is -65.2% (active); in experiment [14], -98% (active); in experiment [15], -82.9% (active); in [16], -81.9% (active); in [17], -36.6% (active); in experiment [18] it was -21.1% (active). The growth in experiment [19] was -89.7% (active).

In the case of `COc1ccc2[nH]c(=O)c(CSc3ccccc3Nc3nccc(-c4ccc5c(c4)OCO5)n3)cc2c1`, the growth was 95.6% in experiment [1]; 88% in experiment [2]; 89.4% in [3]; 75.8% in experiment [4]; 99.7% in experiment [5]; 90.4% in experiment [6]. Moreover, the growth in experiment [7] is 68.5%; in [8], 107%; in experiment [9] it was 69.8%; in experiment [10], 50.1%; in [11], 67.3%; in [12], 68.2%. Moreover, the growth in [13] is 79.2%; in experiment [14], 103%; in experiment [15], 61.1%; in [16], 112%; in experiment [17] it was 92.3%; in experiment [18], 89.4%. For the same molecule, in experiment [19], the growth was 74.3%.

These data come from PubChem BioAssay (NCI).
